From PubChem BioAssay (Tox21)
Inconclusive results are not listed. Calls of active or inactive are those of the source. Unless noted, the call rests on the fitted dose curve; in most records, active means well fitted curve in the direction sought with a large enough effect in the repeat runs; inconclusive means weak or mixed curves; inactive means no such curve, though single readings can be large; an effect the other way counts as inactive or inconclusive.

Tests used:
[1] = qHTS assay to identify small molecule agonists of the peroxisome proliferator-activated receptor delta (PPARd) signaling pathway - cell viability counter screen (AID 743211); further: nearly all actives have a fitted effect of over 55% in size
Outline: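 Viability was measured as CellTiter-Glo luminescence (30 min, room temperature) in the same wells as the beta-lactamase readout. GeneBLAzer PPARd UAS-bla HEK293H cells received compound after 5 h plating and were incubated 17 h at 37 C.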

[2] = molecular target: Peroxisome proliferator-activated receptor delta (Homo sapiens) (UniProt Q03181); assay: qHTS assay to identify small molecule agonists of the peroxisome proliferator-activated receptor delta (PPARd) signaling pathway (AID 743212; calls by dose curve)
Outline: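 HEK293H PPARd-bla cells; 5 h preincubation 37 C/5% CO2; compound (DMSO) 37 C; LiveBLAzer B/G FRET substrate 2 h RT; fluorescence intensity.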

[3] = qHTS assay to identify small molecule antagonists of the peroxisome proliferator-activated receptor delta (PPARd) signaling pathway - cell viability counter screen (AID 743213); further: nearly all actives have a fitted effect of over 50% in size
Outline: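 Cytotoxicity counter screen: CellTiter-Glo luminescence read 30 min after addition, in the same wells as the reporter assay. There, PPARd UAS-bla HEK293H cells (3000/well) were treated 17 h at 37 C with compound and 300 nM L165041.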

[4] = qHTS assay to identify small molecule agonists of the farnesoid-X-receptor (FXR) signaling pathway - cell viability counter screen (AID 743218); further: nearly all actives have a fitted effect of over 45% in size
Outline: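 Cytotoxicity counter-screen run in parallel, same wells: FXR-UAS-bla HEK 293T cells dosed 16 h at 37 C, viability read by CellTiter-Glo luminescence after 30 min at room temperature.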

[5] = molecular target: Bile acid receptor (Homo sapiens) (UniProt Q96RI1); assay: qHTS assay to identify small molecule agonists of the farnesoid-X-receptor (FXR) signaling pathway (AID 743220; active means well fitted activation curve with a large enough effect in the signal ratio in the repeat runs, not every such curve was filed as active; the % refers to the signal ratio)
Outline: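 Beta-lactamase reporter under UAS control in GeneBLAzer FXR HEK 293T cells (5000/well) measured with LiveBLAzer FRET substrate after 2 h at room temperature. Compound exposure lasted 16 h at 37C.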

[6] = qHTS assay to identify small molecule antagonists of the farnesoid-X-receptor (FXR) signaling pathway - cell viability counter screen (AID 743221; active means well fitted cell-killing curve with a large enough effect in the repeat runs, not every such curve was filed as active; further: nearly all actives have a fitted effect of over 50% in size)
Outline: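 Cytotoxicity counter screen run in the FXR-bla reporter wells: HEK 293T cells exposed to compound with 50 uM (final) chenodeoxycholic acid for 16 h, 37 C, then viability measured by CellTiter-Glo luminescence after 30 min, room temperature.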

[7] = molecular target: Vitamin D3 receptor (Homo sapiens) (UniProt P11473); assay: qHTS assay to identify small molecule agonists of the vitamin D receptor (VDR) signaling pathway (AID 743222; calls by dose curve)
Outline: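 Quantitative HTS agonist-mode screen: compounds in DMSO were pin-transferred onto VDR-bla cells and incubated 16 h at 37C, 5% CO2. Reporter activity was detected with LiveBLAzer B/G FRET substrate after 2 h at room temperature.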

[8] = qHTS assay to identify small molecule agonists of the vitamin D receptor (VDR) signaling pathway - cell viability counter screen (AID 743224); further: series mostly up to about 63 µM; nearly all actives have a fitted effect of over 50% in size
Outline: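 Viability is measured in the same wells as the VDR-bla reporter assay: after 16 h compound treatment and 2 h substrate loading, CellTiter-Glo is added and luminescence read 30 min later.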

[9] = qHTS assay to identify small molecule antagonists of the vitamin D receptor (VDR) signaling pathway - cell viability counter screen (AID 743225); further: nearly all actives have a fitted effect of over 50% in size
Outline: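 Cytotoxicity counter screen read by CellTiter-Glo luminescence (30 min, room temperature) in the same wells as the VDR-bla antagonist readout. HEK 293T VDR-UAS-bla cells had 16 h at 37C with compound and 3 nM (final) 1-alpha,25-dihydroxyvitamin D3, then 2 h with FRET substrate.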

[10] = qHTS assay to identify small molecule agonists of the NFkB signaling pathway - cell viability counter screen (AID 1159515; calls by dose curve; further: series mostly up to about 61 µM; nearly all actives have a fitted effect of over 55% in size)
Outline: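 Multiplexed viability readout: after the 5 hr compound exposure and 1.5 hr FRET substrate step, CellTiter-Glo reagent went into the same NFkB-bla ME-180 wells; ATP luminescence was measured after 30 min at room temperature.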

[11] = qHTS assay to identify small molecule agonists of the endoplasmic reticulum stress response signaling pathway (AID 1159516; active means well fitted activation curve with a large enough effect in the signal ratio in the repeat runs, not every such curve was filed as active; the % refers to the signal ratio)
Outline: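 Tox21 10K library screened in quantitative HTS format on ESRE-bla HeLa cells, a beta-lactamase reporter under ER stress response element control; 5 hr treatment, FRET read.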

[12] = qHTS assay to identify small molecule agonists of the endoplasmic reticulum stress response signaling pathway - cell viability counter screen (AID 1159517; calls by dose curve)
Outline: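 HeLa cells carrying an ESRE-driven beta-lactamase reporter receive compound for 5 hr at 37 C. Cell viability is then gauged with CellTiter-Glo by luminescence, 30 min at room temperature.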

[13] = qHTS assay to identify small molecule antagonists of the retinoid-related orphan receptor gamma (ROR-gamma) signaling pathway - cell viability counter screen (AID 1159520); further: nearly all actives have a fitted effect of over 50% in size
Outline: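 Cytotoxicity was read from cellular ATP (CellTiter-Glo luminescence) after 16 hr at 37 C with 1 uM doxycycline induction. The inducer was added 2 hr after compound transfer to Tet-on ROR gamma CHO cells.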

[14] = molecular target: Nuclear receptor ROR-gamma (Homo sapiens) (UniProt P51449); assay: qHTS assay to identify small molecule antagonists of the retinoid-related orphan receptor gamma (ROR-gamma) signaling pathway (AID 1159521)
Outline: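 Antagonist read-out: drop in luminescence (ONE-Glo) from an RORE-LUC reporter in CHO cells with doxycycline-inducible ROR-gamma; 2 hr compound pretreatment, 1 uM doxycycline, 16 hr incubation at 37 C.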

[15] = qHTS assay to identify small molecule agonists of the AP-1 signaling pathway - cell viability counter screen (AID 1159525; calls by dose curve; further: nearly all actives have a fitted effect of over 55% in size)
Outline: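 Luminescent ATP readout (Cell Titer Glo, 30 min RT), normalised to DMSO and tetra n-octyl ammonium bromide controls. Cells were ME-180 AP-1-bla in 0.5% dialyzed FBS Opti-MEM, with a 5 h, 37 °C compound exposure.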

[16] = qHTS assay to identify small molecule agonists of the AP-1 signaling pathway (AID 1159526; calls by dose curve)
[17] = molecular target: Vitamin D3 receptor (Homo sapiens) (UniProt P11473); assay: qHTS assay to identify small molecule antagonists of the vitamin D receptor (VDR) signaling pathway (AID 743223; active means well fitted inhibition curve with a large enough effect in the signal ratio in the repeat runs, not every such curve was filed as active; the % refers to the signal ratio)
Outline: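 Antagonist mode: compound added to VDR-bla cells alongside agonist 1alpha,25-dihydroxyvitamin D3 (3 nM final), incubation 16 h at 37C. Read-out is LiveBLAzer FRET fluorescence, 2 h at room temperature.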

[18] = molecular target: Retinoic acid receptor RXR-alpha (Homo sapiens) (UniProt P19793); assay: qHTS assay to identify small molecule agonists of the RXR signaling pathway (AID 1159527; calls by dose curve; further: nearly all actives have a fitted effect of over 35% in size)
Outline: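 Agonist-mode beta-lactamase reporter assay: HEK 293T RXR-alpha-UAS-bla cells treated 16 hr at 37 C with compounds, 9-cis retinoic acid as positive control. LiveBLAzer FRET substrate, 405 nm excitation, 460/530 nm emission.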

[19] = molecular target: Peroxisome proliferator-activated receptor delta (Homo sapiens) (UniProt Q03181); assay: qHTS assay to identify small molecule antagonists of the peroxisome proliferator-activated receptor delta (PPARd) signaling pathway (AID 743215; active means well fitted inhibition curve with a large enough effect in the signal ratio in the repeat runs, not every such curve was filed as active; the % refers to the signal ratio;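 further: cells stimulated with agonist L165041 at 300 nM final during compound exposure; series mostly up to about 62 µM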)
Outline: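 Inhibition of L165041-driven (300 nM final) PPARd signaling is scored in HEK293H UAS-bla cells. Exposure lasts 17 h at 37 C; beta-lactamase activity is then read by FRET substrate fluorescence after 2 h at room temperature.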

[20] = molecular target: Bile acid receptor (Homo sapiens) (UniProt Q96RI1); assay: qHTS assay to identify small molecule antagonists of the farnesoid-X-receptor (FXR) signaling pathway (AID 743217; active means well fitted inhibition curve with a large enough effect in the signal ratio in the repeat runs, not every such curve was filed as active; the % refers to the signal ratio)
Outline: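 Antagonist mode against 50 uM (final) chenodeoxycholic acid stimulation in FXR-bla HEK 293T cells, 16 h at 37 °C. Inhibition detected as reduced beta-lactamase activity via LiveBLAzer B/G FRET fluorescence after 2 h at room temperature.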

Measured: Potency

Chain of Peroxisome proliferator-activated receptor delta (Homo sapiens) (Q03181 whole entry, looked up): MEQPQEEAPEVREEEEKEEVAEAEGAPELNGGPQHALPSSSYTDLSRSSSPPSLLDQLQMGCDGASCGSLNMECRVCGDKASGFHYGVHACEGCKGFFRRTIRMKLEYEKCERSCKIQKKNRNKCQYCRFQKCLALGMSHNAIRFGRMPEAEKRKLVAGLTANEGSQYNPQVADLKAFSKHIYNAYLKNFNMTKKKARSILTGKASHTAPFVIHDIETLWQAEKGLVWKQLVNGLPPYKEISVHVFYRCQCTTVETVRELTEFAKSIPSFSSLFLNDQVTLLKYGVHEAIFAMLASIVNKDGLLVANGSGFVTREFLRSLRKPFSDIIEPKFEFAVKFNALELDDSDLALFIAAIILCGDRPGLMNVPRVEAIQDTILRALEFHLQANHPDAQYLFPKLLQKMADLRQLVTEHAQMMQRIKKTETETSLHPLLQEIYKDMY
Chain of Vitamin D3 receptor (Homo sapiens) (P11473 whole entry, looked up): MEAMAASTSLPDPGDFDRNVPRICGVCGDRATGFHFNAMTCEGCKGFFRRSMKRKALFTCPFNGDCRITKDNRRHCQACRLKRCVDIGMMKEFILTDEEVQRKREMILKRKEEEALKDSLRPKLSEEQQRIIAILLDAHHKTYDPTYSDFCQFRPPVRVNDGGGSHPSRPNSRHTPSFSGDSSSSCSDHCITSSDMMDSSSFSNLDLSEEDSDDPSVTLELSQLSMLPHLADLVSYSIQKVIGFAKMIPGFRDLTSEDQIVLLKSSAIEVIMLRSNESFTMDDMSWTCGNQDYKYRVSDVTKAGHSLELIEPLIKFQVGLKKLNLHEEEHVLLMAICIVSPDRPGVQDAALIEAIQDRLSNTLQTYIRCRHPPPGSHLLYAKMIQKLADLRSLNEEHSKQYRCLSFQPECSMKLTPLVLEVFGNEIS
Chain of Retinoic acid receptor RXR-alpha (Homo sapiens) (P19793 whole entry, looked up): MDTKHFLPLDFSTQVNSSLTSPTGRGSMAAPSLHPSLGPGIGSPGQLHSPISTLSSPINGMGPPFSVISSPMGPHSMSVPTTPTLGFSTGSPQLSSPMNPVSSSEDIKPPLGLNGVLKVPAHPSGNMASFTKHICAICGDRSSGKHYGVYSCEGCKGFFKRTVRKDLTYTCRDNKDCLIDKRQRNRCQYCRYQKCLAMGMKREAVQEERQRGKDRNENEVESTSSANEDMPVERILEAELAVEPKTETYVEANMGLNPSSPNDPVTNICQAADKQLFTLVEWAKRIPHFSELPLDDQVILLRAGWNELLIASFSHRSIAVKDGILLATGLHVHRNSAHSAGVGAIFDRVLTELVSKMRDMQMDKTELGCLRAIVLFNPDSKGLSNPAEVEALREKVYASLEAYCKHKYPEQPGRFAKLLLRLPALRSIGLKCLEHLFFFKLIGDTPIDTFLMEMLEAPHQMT
Chain of Bile acid receptor (Homo sapiens) (Q96RI1 whole entry, looked up): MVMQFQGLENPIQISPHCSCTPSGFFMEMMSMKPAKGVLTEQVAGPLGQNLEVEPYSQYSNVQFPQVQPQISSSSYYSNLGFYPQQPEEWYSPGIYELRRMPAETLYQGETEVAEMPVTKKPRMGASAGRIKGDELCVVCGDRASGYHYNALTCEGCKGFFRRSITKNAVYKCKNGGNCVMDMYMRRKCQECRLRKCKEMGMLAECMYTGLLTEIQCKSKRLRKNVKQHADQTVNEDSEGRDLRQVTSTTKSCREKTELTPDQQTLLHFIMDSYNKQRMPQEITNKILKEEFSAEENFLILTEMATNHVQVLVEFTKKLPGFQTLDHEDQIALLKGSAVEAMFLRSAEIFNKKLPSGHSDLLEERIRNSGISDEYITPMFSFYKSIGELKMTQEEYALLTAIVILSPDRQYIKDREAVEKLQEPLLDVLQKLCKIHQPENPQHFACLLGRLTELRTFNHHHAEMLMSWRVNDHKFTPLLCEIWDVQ

Cc1cc(NC(=O)C(=O)O)cc(C)c1Oc1ccc(O)c2c1CCC2
not listed: [17] | [18] | [19] | [20]
inactive: all other assays above

C#CCOC(=O)[C@@H](C)Oc1ccc(Oc2ncc(Cl)cc2F)cc1
not listed: [19] | [20]
inactive: all other assays above

Cc1cccc(Oc2ccccc2)c1
not listed: [5] | [8] | [18] | [20]
inactive: all other assays above

CC(=O)c1ccc2c(c1)[C@H](NC(=O)c1ccc(F)cc1)[C@@H](O)C(C)(C)O2
not listed: [5] | [17] | [18] | [20]
inactive: all other assays above

C1CCC2OC2C1 (stereo unspecified)
not listed: [5] | [18] | [19] | [20]
inactive: all other assays above

COc1ccc2[nH]c(S(=O)Cc3ncc(C)c(OC)c3C)nc2n1 (stereo unspecified)
not listed: [5] | [18] | [20]
inactive: all other assays above

CC(C)CCCCCCOC(=O)c1ccc(C(=O)OCCCCCCC(C)C)c(C(=O)OCCCCCCC(C)C)c1
not listed: [5] | [18] | [20]
inactive: all other assays above

CCOc1nc2cccc(C(=O)O)c2n1Cc1ccc(-c2ccccc2-c2nn[nH]n2)cc1
not listed: [4] | [5] | [7] | [17] | [18] | [20]
inactive: all other assays above

CC1=CC(=O)/C(=C(/C)O)C(=O)O1
not listed: [17] | [18] | [19] | [20]
inactive: all other assays above

O=C(NS(=O)(=O)/C=C/c1cccs1)c1ccc(F)cc1Br
not listed: [18] | [19]
inactive: all other assays above

Cc1ccc2c(ccc3ccccc32)c1
not listed: [8] | [19] | [20]
inactive: all other assays above

CCCCCCCCCCCCCCCC(=O)OC/C=C(C)/C=C/C=C(C)/C=C/C1=C(C)CCCC1(C)C
not listed: [4] | [18] | [20]
inactive: all other assays above

CCCCOCCOCCOCCOCCO
not listed: [4] | [5] | [9] | [17] | [18] | [20]
inactive: all other assays above

N=C(N=C(N)N)N1CCOCC1
not listed: [3] | [4] | [7] | [17] | [19]
inactive: all other assays above

CN(C)CC[C@@H](c1ccc(Br)cc1)c1ccccn1
not listed: [1] | [6] | [7] | [17] | [20]
inactive: all other assays above

CCN(CC)C(C)=O
not listed: [4] | [5] | [9] | [18] | [20]
inactive: all other assays above

CN(C)CCCNCCCN
not listed: [18]
inactive: all other assays above
